Laboratory results reported in the supplement of paper PMC10646978.
± gives the standard deviation.

Tests used:
Settings in all cases: modulator concentration 10 µM
[1] = tested on: RAW-Dual (murine macrophage reporter line); assay: NF-kB reporter (SEAP) activity fold change vs agonist alone; higher = enhanced NF-kB activity
Summary of the method: (§1)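 Compound reached 10 μM final in each well by pin transfer, onto RAW-Dual murine macrophage reporter cells seeded at 50 000 per well in 384-well plates. After 1 hour at 37 °C, the cells were stimulated overnight with a PRR agonist. SEAP in the supernatant was read with QUANTI-Blue at 620 nm absorbance for NF-κB, and Lucia luciferase was read with QUANTI-Luc luminescence for IRF. Each signal was turned into fold change against the mean agonist-only control on the same plate, and two replicate plates were averaged with propagated errors.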

[2] = tested on: RAW-Dual (murine macrophage reporter line); assay: IRF reporter (Lucia luciferase) activity fold change vs agonist alone; higher = enhanced IRF activity
Summary of the method: as §1

[3] = tested on: RAW-Dual (murine macrophage reporter line); assay: viability score (confluency relative to resting cells, overnight) (fraction); higher = more viable, active = viable (0.7 or more)
Summary of the method: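 Overnight exposure to 10 μM final compound was carried out on RAW-Dual macrophages in 384-well plates. IncuCyte software generated two confluency masks over all wells imaged with IncuCyte. The viability score gives confluency in relation to resting cells. A compound met the cutoff if each mask exceeded 70% of resting cells.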

[4] = agonist: CpG ODN 1826 0.5 ug/mL

Compound | NF-kB reporter [1, 4] | NF-kB reporter ([1]; agonist: LPS 0.1 ug/mL) | NF-kB reporter ([1]; agonist: MPLA […]) | IRF reporter ([2]; agonist: 3'3'-cGAMP 10 ug/mL) | IRF reporter ([2]; agonist: LPS 0.1 ug/mL) | IRF reporter ([2]; agonist: MPLA […]) | viability score [3]
COC(=O)C1=CN(CC2CCCO2)C=C(C(=O)OC)C1c1ccc(F)cc1 (centres undefined) | 1.06 ± 0.065 | 0.875 ± 0.069 | 1.22 ± 0.063 | 0.886 ± 0.062 | 0.95 ± 0.046 | 0.961 ± 0.13 | 0.996 (active)
Cc1[nH]nc(-c2ccc(OCc3ccccc3)c(C)c2O)c1-c1cnn(-c2ccccc2)c1 | 0.892 ± 0.073 | 1.1 ± 0.077 | 0.784 ± 0.049 | 0.95 ± 0.026 | 1.58 ± 0.19 | 1.11 ± 0.095 | 1.01 (active)
Cc1ccc(-n2ncc3c(=O)n(CC=Cc4ccccc4)cnc32)cc1C | 0.969 ± 0.086 | 1.1 ± 0.089 | 0.96 ± 0.091 | 1.03 ± 0.061 | 1.19 ± 0.12 | 1.06 ± 0.34 | 0.984 (active)
Cc1ccc(Nc2nc(N3CCOCC3)nc(N3CCN(c4ccccc4)CC3)n2)cc1 | 0.454 ± 0.029 | 1.05 ± 0.084 | 1.98 ± 0.059 | 0.711 ± 0.027 | 1.4 ± 0.067 | 1.9 ± 0.18 | 0.996 (active)
Cc1ccc(C=NN=C(c2ccccc2)c2ccccc2)o1 | 0.796 ± 0.061 | 0.988 ± 0.076 | 1.05 ± 0.15 | 0.61 ± 0.028 | 0.975 ± 0.098 | 1.07 ± 0.2 | 1.02 (active)
O=C(NC1CC(=O)N(c2ccc(F)cc2)C1)c1ccc(Cl)cc1 (centres undefined) | 1.06 ± 0.054 | 1.11 ± 0.088 | 0.877 ± 0.039 | 0.944 ± 0.064 | 1.24 ± 0.11 | 1.2 ± 0.3 | 0.991 (active)
CCCCSc1nnc2c(n1)OC(c1cccc(O)c1)Nc1ccc(Br)cc1-2 (centres undefined) | 0.765 ± 0.063 | 0.954 ± 0.073 | 0.996 ± 0.14 | 0.644 ± 0.031 | 0.931 ± 0.065 | 0.866 ± 0.075 | 1.02 (active)
c1coc(CNc2nc(-c3ccncc3)cs2)c1 | 0.857 ± 0.073 | 0.863 ± 0.13 | 1.25 ± 0.11 | 0.492 ± 0.03 | 1.12 ± 0.08 | 1.14 ± 0.097 | 0.981 (active)
CCN(CC)Cc1cc(Nc2ccnc3cc(Cl)ccc23)ccc1O.Cl.Cl.O.O | 0.606 ± 0.026 | 0.671 ± 0.054 | 0.944 ± 0.068 | 1.39 ± 0.23 | 1.22 ± 0.24 | 1.16 ± 0.46 | 0.931 (active)
CC(C)NCC(O)COc1cccc2ccccc12 (centres undefined) [Prestw-1075] | 1.02 ± 0.064 | 0.92 ± 0.11 | 1.05 ± 0.043 | 0.896 ± 0.032 | 0.929 ± 0.071 | 0.918 ± 0.09 | 0.985 (active)
COc1ccc(C(=O)ON=C(N)c2ccc(OC)c(OC)c2)cc1OC | 0.825 ± 0.096 | 0.878 ± 0.09 | 0.971 ± 0.086 | 0.933 ± 0.078 | 1.1 ± 0.07 | 1.13 ± 0.11 | 1.01 (active)
CSCCC(NC(C)=O)C(=O)N1CCC(n2c(C)nc3ccccc32)C1 (centres undefined) | 1.07 ± 0.063 | 0.96 ± 0.074 | 0.952 ± 0.025 | 0.98 ± 0.04 | 0.968 ± 0.086 | 0.957 ± 0.25 | 1 (active)
C=CCc1ccccc1OCC(O)CNC(C)C.Cl (centres undefined) | 1 ± 0.24 | 0.957 ± 0.14 | 1.06 ± 0.072 | 0.809 ± 0.029 | 1.16 ± 0.24 | 1.07 ± 0.14 | 0.978 (active)
CN(C)CCOC(c1ccc(Cl)cc1)c1ccccn1.O=C(O)/C=C\C(=O)O (centres undefined) | 0.87 ± 0.12 | 1.14 ± 0.19 | 0.954 ± 0.073 | 0.752 ± 0.03 | 1.36 ± 0.27 | 1.15 ± 0.12 | 1 (active)
CC(=O)Oc1ccc2occ(C(=O)c3cccs3)c2c1 | 0.844 ± 0.099 | 0.964 ± 0.13 | 1.19 ± 0.14 | 0.836 ± 0.039 | 1.17 ± 0.074 | 1.26 ± 0.18 | 1.02 (active)
COc1cccc(-n2c(SCc3ccc(F)cc3)nc3c([nH]c4ccccc43)c2=O)c1 | 0.568 ± 0.034 | 1.14 ± 0.077 | 0.693 ± 0.06 | 0.717 ± 0.033 | 1.33 ± 0.15 | 0.902 ± 0.13 | 0.972 (active)
CCOC(=O)CNS(=O)(=O)c1ccc([N+](=O)[O-])cc1 | 1.09 ± 0.093 | 1.05 ± 0.11 | 1.04 ± 0.061 | 0.997 ± 0.13 | 1.05 ± 0.044 | 1.09 ± 0.087 | 0.998 (active)
COc1ccccc1-n1ncc2c(C)nnc(SCC(=O)NCc3ccccc3Cl)c21 | 0.739 ± 0.33 | 0.987 ± 0.077 | 0.761 ± 0.19 | 0.781 ± 0.13 | 0.882 ± 0.15 | 0.781 ± 0.15 | 0.944 (active)
Oc1ccc(N=Cc2ccccc2F)cc1 | 0.861 ± 0.099 | 0.887 ± 0.079 | 1.1 ± 0.064 | 0.304 ± 0.012 | 0.686 ± 0.028 | 1.36 ± 0.14 | 0.879 (active)
Cn1c(=O)c2c(ncn2CC2OCCO2)n(C)c1=O | 0.89 ± 0.12 | 0.921 ± 0.067 | 0.99 ± 0.057 | 0.919 ± 0.084 | 0.904 ± 0.11 | 0.845 ± 0.17 | 1 (active)
CC(=O)c1c(C(C)=O)c(C)n(-c2ccccc2N)c1C | 1.04 ± 0.081 | 0.992 ± 0.1 | 1.01 ± 0.1 | 0.983 ± 0.069 | 1.3 ± 0.21 | 1.43 ± 0.35 | 1.01 (active)
Cc1ccc(OCC(=O)NN=Cc2cc(Br)cc(Br)c2O)c([N+](=O)[O-])c1 | 0.928 ± 0.071 | 0.908 ± 0.11 | 1.08 ± 0.17 | 1.01 ± 0.073 | 1.33 ± 0.26 | 1.47 ± 0.33 | 1.02 (active)
COC(=O)N[C@H](C(=O)N[C@@H](Cc1ccccc1)[C@@H](O)CN(Cc1ccc(-c2ccccn2)cc1)NC(=O)[C@@H](NC(=O)OC)C(C)(C)C)C(C)(C)C.O=S(=O)(O)O | 1.78 ± 0.14 | 1.27 ± 0.1 | 1.46 ± 0.15 | 0.886 ± 0.064 | 1.02 ± 0.061 | 1.14 ± 0.1 | 1.01 (active)
COc1ccc(CNCc2cccc(C(F)(F)F)c2)cc1 | 0.749 ± 0.083 | 1.04 ± 0.087 | 1.02 ± 0.045 | 1.12 ± 0.14 | 0.966 ± 0.071 | 1.37 ± 0.21 | 0.27 (inactive)
Cc1ccc(-n2ncc3c(Nc4cccc(C)c4)ncnc32)cc1 | 0.987 ± 0.2 | 1.14 ± 0.098 | 1.02 ± 0.1 | 0.938 ± 0.05 | 1.09 ± 0.23 | 1.19 ± 0.15 | 0.995 (active)
OC(c1cc(C(F)(F)F)nc2c(C(F)(F)F)cccc12)C1CCCCN1 (centres undefined) [Prestw-126] | 0.781 ± 0.051 | 0.973 ± 0.1 | 0.887 ± 0.059 | 1.13 ± 0.076 | 2.89 ± 0.33 | 1.75 ± 0.16 | 0.0879 (inactive)
CN(C)CCCNc1cc(C(C)(C)C)nc2c(-c3ccccc3)cnn12 | 0.172 ± 0.017 | 0.13 ± 0.012 | 1.23 ± 0.18 | 0.0482 ± 0.0069 | 0.0973 ± 0.0058 | 0.712 ± 0.34 | 0.0497 (inactive)
